Screening results from PubChem BioAssay.
TrxR1 substrate – qHTS Assay for Substrates of Mammalian Selenoprotein Thioredoxin Reductase 1 (TrxR1): qHTS; 390,000 compounds, 0.01% hits; purified TrxR1 substrate turnover, NADPH consumption readout; Thioredoxin reductase 1, cytoplasmic (Rattus norvegicus), O89049; Potency, µM (series often up to 114 µM), for the others: at the highest dose activity change, negative = substrate turnover; further: potency means the concentration at half of the fitted maximal effect; on the % scale 0 is the no-effect control and ±100 the full control effect; nearly all actives have a fitted effect of over 50% in size
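Rat TrxR1, dispensed at 90 nM, was prereduced with 400 uM NADPH (final) for 5 min at ~22 deg C, then incubated with compound 15 min before 400 uM selenite. A first-read NADPH fluorescence drop versus no-compound background flagged substrates.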
GLS inh – qHTS for Inhibitors of Glutaminase (GLS). GLS enzymatic activity, qHTS titration. Potency, µM (highest dose often 45.5 µM), for the others: top-dose activity change, negative = inhibition, usual class: inhibitors. 410,000 compounds, 0.21% hits. AID 624170, 2012; further: potency means the concentration at half of the fitted maximal effect; on the % scale 0 is the no-effect control and ±100 the full control effect
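Two-point fluorescence kinetic (t0, 30 min RT) for hKGA; glutamate detected via glutamate oxidase–HRP–Amplex Red. Substrate: 1 mM L-glutamine solution; buffer 45 mM KH2PO4, pH 8.2.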
LDHA inh – qHTS assay for inhibitors of human lactate dehydrogenase | AID 1347041, 2019 | activity change, % (values are at about 110 or 230 µM) | purified LDHA, NADH/diaphorase-resazurin fluorescence; stronger effect = lower value | L-lactate dehydrogenase A chain (Homo sapiens), P00338 | 480,000 compounds, 0.15% hits; in the data active means activity change below about -30%; inconclusive means mostly about -25% to -30%;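 further: plate controls were DMSO wells for no effect and wells without enzyme for full effect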
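Resorufin fluorescence (ex540/em590), read at 0 and 20 min after diaphorase/resazurin addition, reports the NADH left after a 5 min room-temperature reaction of 2 nM human LDH5 with 0.06 mM NADH and 0.2 mM pyruvate.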
mIDH1 inhibitor – qHTS for Inhibitors of mutant isocitrate dehydrogenase 1 (IDH1): qHTS; Isocitrate dehydrogenase [NADP] cytoplasmic (Homo sapiens), O75874; IDH1-R132H enzyme, NADPH consumption, diaphorase/resazurin fluorescence; Potency, µM (highest dose often 76.6 µM), for inactives: top-dose activity change, negative = inhibition, usual class: inhibitors; 390,000 compounds, 0.093% hits; AID 602179, 2012; further: potency means the concentration at half of the fitted maximal effect; on the % scale 0 is the no-effect control and ±100 the full control effect; nearly all actives have a fitted effect of over 65% in size
Target sequence (O75874 whole entry R132H, stated change not applied): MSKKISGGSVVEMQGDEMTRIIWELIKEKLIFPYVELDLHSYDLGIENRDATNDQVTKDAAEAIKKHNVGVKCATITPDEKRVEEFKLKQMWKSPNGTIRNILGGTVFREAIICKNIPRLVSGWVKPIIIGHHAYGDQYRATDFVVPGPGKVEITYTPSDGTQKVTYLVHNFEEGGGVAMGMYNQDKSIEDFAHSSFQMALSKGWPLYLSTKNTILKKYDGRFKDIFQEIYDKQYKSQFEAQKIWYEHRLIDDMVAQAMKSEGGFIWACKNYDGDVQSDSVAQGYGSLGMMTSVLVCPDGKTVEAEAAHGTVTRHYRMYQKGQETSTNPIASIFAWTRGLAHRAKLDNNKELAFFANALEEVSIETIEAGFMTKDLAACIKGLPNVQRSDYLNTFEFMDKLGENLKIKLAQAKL
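IDH1-R132H (0.5 ug/mL) preincubated 30 min with compound, then NADPH (0.016 mM) and alpha-KG (2 mM) added; 80 min at RT, pH 7.5. Remaining NADPH coupled via diaphorase/resazurin to fluorescence (540/590 nm); concentration-response curves normalized to no-enzyme control.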
PKM2 act – qHTS Assay for Activators of Human Muscle isoform 2 Pyruvate Kinase | Pyruvate kinase PKM (Homo sapiens), P14618 | purified PKM2, Kinase-Glo ATP luminescence, activation; response scale: 0% is enzyme alone, no compound | Potency, µM (series often up to 57.5 µM), inactives show at the highest dose activation, hits mostly activators | 260,000 compounds, 0.34% hits | AID 1631, 2009; further: potency means the concentration at half of the fitted maximal effect; on the % scale 0 is the no-effect control and ±100 the full control effect; nearly all actives have a fitted effect of over 55% in size
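Purified hPK-M2 (>95% pure) converted ADP (0.1 mM final) to ATP with 0.5 mM PEP in 50 mM imidazole pH7.2, KCl, MgCl2, Tween 20, BSA; 1 h at room temperature. ATP detected by Kinase-Glo luminescence.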
TrxR1 inh – qHTS Assay for Inhibitors of Mammalian Selenoprotein Thioredoxin Reductase 1 (TrxR1): qHTS | 390,000 compounds, 1% hits | Thioredoxin reductase 1, cytoplasmic (Rattus norvegicus), O89049 | AID 588453, 2011 | Potency, µM (highest dose often 114 µM), inactives show at the top dose activity change, negative = inhibition, usual class: inhibitors | recombinant rTrxR1, NADPH fluorescence consumption, selenite substrate; further: potency means the concentration at half of the fitted maximal effect; on the % scale 0 is the no-effect control and ±100 the full control effect; nearly all actives have a fitted effect of over 65% in size
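Rat TrxR1 (90 nM in the dispensed reagent) was pre-reduced with 400 uM NADPH for 5 min at room temperature, then incubated with compound for 15 min. After 400 uM selenite was added, NADPH fluorescence (Ex 340/Em 450 nm) was followed for 8 min.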
HeLa viability – Secondary assay for Activators of Human Pyruvate Kinase M2 isoform - Cell Titer Glo cytotoxicity assay. shares compounds with PKM2 act. HeLa viability, CellTiter-Glo ATP luminescence, 24 h. activity change, negative = cytotoxicity, % at 57.5 µM. 230 tested, under 10 active. AID 1898, 2009; further: % of control where 0% means no effect
* marks the source's active call; other numbers are inactive results; i = inactive; ? = inconclusive; . = no result given; [ ] = remark or other dose. This is a sample that favours compounds with a hit; in the whole collection about 1.4% have one here. Unless noted, the call rests on the fitted dose curve; in most records, active means well fitted curve in the direction sought with a large enough effect; inconclusive means small, poorly fitted or top-dose-only effect, or another doubt; inactive means no such curve, though single readings can be large; an effect the other way counts as inactive or inconclusive.

SMILES	TrxR1 substrate	GLS inh	LDHA inh	mIDH1 inhibitor	PKM2 act	TrxR1 inh	HeLa viability
Cc1cccc(NS(=O)(=O)c2cc3c(cc2C)n(C)c(=O)c(=O)n3C)c1	-1.3%[57.1 µM]	6.7%	-3.4	14.1%	0.398µM*	8.7%[57.1 µM]	-25.1
CCn1c2cc(C)sc2c2cnn(Cc3ccccc3F)c(=O)c21	.	.	-0.3	.	.	.	-21.6
CCOC(=O)c1cnc2c(C)cccc2c1Nc1ccc(C(C)=O)cc1	.	.	-1.2	.	.	.	.
Cc1cc2c(s1)c1cnn(Cc3ccc(C(F)(F)F)cc3F)c(=O)c1n2C	.	.	-15.0	.	.	.	17.5
CCNS(=O)(=O)c1ccc(NC(=O)c2ccc(Cn3cc(Br)cn3)o2)cc1	-6.3%	3.3%	0.2	2.2%	5.01µM*	-2.5%	0.0
O=C(COC(=O)c1cccs1)NCc1ccco1	3.0%	-17.3%	-5.6	-0.2%	0.3%	?	.
CC(c1nc2ccccc2n1CC(=O)N(c1ccccc1)C(C)C)N1CCOCC1 (stereo not given)	.	.	-1.5	.	.	.	.
COC(=O)c1[nH]c2ccccc2c1NS(=O)(=O)c1ccc(F)c(C)c1	-6.5%	46.5%	-3.4	6.0%	10µM*	8.4%	-9.6
COc1ccc(S(=O)(=O)Nc2nc3c(s2)CCCC3)cc1	-2.9%	12.1%	2.2	-0.7%	5.01µM*	2.8%	-26.6
O=C(COC(=O)Cc1ccc(F)cc1)NCc1ccco1	3.5%	-9.1%	1.3	-0.5%	-8.4%	-1.0%	.
O=S(=O)(c1ccc(F)cc1)N1CCN(C23CC4CC(CC(C4)C2)C3)CC1	.	.	-8.4	.	.	.	.
CCn1c(SCC(=O)Nc2cccc(O)c2)nc2c1c(=O)n(C)c(=O)n2C	6.6%	2.7%	2.1	0.0%	1.12µM*	12.1%	-5.0
COc1ccc(O)c(/C=N/NC(=S)Nc2cccc(S(=O)(=O)N(C)C)c2)c1	19.6%	17.3%	-9.9	-6.0%	-15.9%	-22.2%	.
Nc1nccnc1C(=O)Nc1cccc(NC(=O)c2cccnc2)c1	.	.	-0.2	.	.	.	.
Cc1cc2[nH]c3c(=O)n(Cc4ccccc4F)ncc3c2s1	.	.	-1.0	.	.	.	-2.8
NC(=O)CC(NC(=O)Cc1ccc(Cl)cc1)c1ccc(NCCc2ccccc2F)c([N+](=O)[O-])c1 (stereo not given)	7.0%[57.1 µM]	3.3%	-3.9	25.4%	3.98µM*	15.8%[57.1 µM]	-8.5
CC(C)CNc1ncnc2c1sc1nc(C(C)C)c3c(c12)CC(C)(C)OC3	.	.	12.4	.	.	.	.
Cc1ccc(-c2[nH]ncc2/C=N/n2c(COc3ccccc3)nc3ccccc3c2=O)cc1	-10.5%	1.2%	-5.9	-4.1%	-8.1%	-4.5%	.
CCCCC(=O)N(C)c1c(CC)nc2c(OCCC)cccn12	.	3.3%	-14.9	.	.	.	.
O=S(=O)(c1cccs1)N1CCN(S(=O)(=O)c2cccs2)CC1	-8.1%	-5.1%	-6.8	-2.9%	0.398µM*	25.5%[57.1 µM]	-6.3
O=c1c2ccccc2sn1-c1ccc(S(=O)(=O)N2CCCC2)cc1	2.7%	?	-6.8	-1.1%	1.41µM*	50.1%	0.0
CN(CC(=O)NC1(C)CCS(=O)(=O)C1)Cc1ccccc1 (stereo not given)	.	.	-5.8	.	.	.	.
Nc1nc(N)c2nc(-c3ccccc3)c(N)nc2n1	i	-5.1%	-4.5	18.2%	-1.2%	176.3%[57.1 µM]	.
COc1ccc(S(=O)(=O)NCC2CCCN(C(=O)c3ccccc3)C2)cc1 (stereo not given)	6.0%	1.0%	-4.5	0.8%	2.51µM*	22.0%	3.2
Clc1cccc(-n2cc(-c3ccccc3)c3c(NC4CCCC4)ncnc32)c1	-4.1%[57.1 µM]	2.5%	2.0	-7.3%	.	-1.6%[57.1 µM]	.
SMILES	TrxR1 substrate	GLS inh	LDHA inh	mIDH1 inhibitor	PKM2 act	TrxR1 inh	HeLa viability
COc1ccc(C2=CC(c3c(F)cccc3Cl)n3nnnc3N2)cc1 (stereo not given)	.	.	1.6	.	.	.	.
Cc1ccc(NS(=O)(=O)c2ccc(C)c(C(=O)N3CCOCC3)c2)cc1	0.1%	-0.2%	-2.4	6.8%	1.4%	16.5%	.
Cc1ccc(NS(=O)(=O)c2ccc3c(c2)CCC(=O)N3)cc1C	7.6%[57.1 µM]	8.0%	-2.9	2.4%	0.794µM*	11.2%[57.1 µM]	?
Cc1cc2c(s1)c1c(C)nn(Cc3ccccc3F)c(=O)c1n2C	.	.	.	.	.	.	-2.9
NS(=O)(=O)c1ccc2c(c1)oc(=O)c1cc(S(N)(=O)=O)ccc12	1.0%	4.7%	17.7	-0.5%	0.355µM*	2.0%	-18.9
Cc1ccc(NC(=O)CSC2=C(C#N)C(c3ccco3)C3=C(CCCC3=O)N2)cc1 (stereo not given)	-4.7%	13.3%	-1.7	13.0%	4.47µM*	-0.9%	-3.4
O=C(O)c1cc(NS(=O)(=O)c2cccc3ccccc23)ccc1O	0.8%	27.3%	.	-6.4%	-12.5%	7.7%	.
CCS(=O)(=O)c1nc(S(=O)(=O)c2ccc(Cl)cc2)c(N2CCOCC2)s1	-6.6%	-8.0%	-3.8	0.0%	.	?	.
O=c1c2ccccc2nc2n1CCCCC2	2.1%[57.1 µM]	14.8%	-4.6	8.9%	-2.1%	5.2%[57.1 µM]	.
COc1ccc(NC(=O)C(c2ccc(OC)cc2)N(Cc2ccco2)C(=O)CC2NC(=O)NC2=O)cc1 (stereo not given)	-0.6%[57.1 µM]	0.8%	-3.6	2.9%	2.9%	15.0%[57.1 µM]	.
COCCN1C(=O)c2[nH]nc(-c3ccccc3O)c2C1c1ccc(OC)cc1 (stereo not given)	3.1%	-6.6%	1.4	-1.3%	0.0%	10.4%	.
CCOC(=O)c1cc2sc(C)cc2n1CCCN1C(=O)c2ccccc2C1=O	-2.9%	2.7%	-3.3	10.0%	-0.5%	4.0%	.
O=S(=O)(c1c(F)cccc1F)N1CCN(S(=O)(=O)c2c(F)cccc2F)CC1	.	.	-7.4	.	.	.	-17.5
